Experimental data taken from PubChem BioAssay (EPA / NIEHS).
Several values for one entry are separate records, joined by “and”; a condition that tells them apart may be missing. Identical values can stand only once. Records with an inconclusive call do not appear. A structure can be active in one record and inactive in another. Activity calls are given as the source filed them. How the source made its calls, unless noted: active means hit-call score of the fitted dose curve at least 0.9, where 1 is the maximum; inactive means score below 0.9.

What was measured:
[1] = CCTE_Mundy_HCI_hNP1_Casp3_7: CCTE's Caspase-Glo 3/7 Assay in human neuroprogenitor cells for Apoptosis, Mundy Lab (AID 2284240)
Procedure, shortened: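 Neuroepithelial-lineage stem cells from WA09 embryonic cells were treated with chemicals after 40–44 h of culture. Twenty-four hours later, caspase-3/7 activation was detected luminescently after a 30 min room-temperature reagent step, with DMSO as baseline.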

[2] = CCTE_Mundy_HCI_hNP1_CellTiter: CCTE's Cell Titer-Glo 2 Assay in human neuroprogenitor cells for Viability, Mundy Lab (AID 2284241; active means hit-call score of the fitted dose curve at least 0.9, where 1 is the maximum)
Procedure, shortened: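 Measures ATP content in human neural progenitors derived from WA09 embryonic cells. Read-out at 26.5 hours after dosing, with DMSO serving as the negative control and baseline.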

[3] = CCTE_Mundy_HCI_Cortical_Synap_Neur_Matur_NeuronCount: CCTE's Synaptogenesis and Neurite Maturation Assay in rat cortical cells for Neuron Count, Mundy Lab (AID 2284242; active means hit-call score of the fitted dose curve at least 0.9, where 1 is the maximum)
Procedure, shortened: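 Cortical cells from rat are plated, treated with AraC at DIV 5, and exposed to test chemicals with a media change at DIV 7. At DIV 12 they are fixed and immunostained (MAP2, synaptophysin), and imaged neuron counts are compared against DMSO controls.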

[4] = read-out: Collagen I, COL1A1 (gene 1277); test: BSK_MyoF_CollagenI: BioMAP Diversity Plus: MyoF Assay for Collagen I Biomarker Activity (AID 2284238); conditions: primary human lung fibroblasts
Procedure, shortened: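 Multiplexed primary human lung fibroblast system; Collagen I measured by ELISA at 24 h post-dose. Increases are referenced to DMSO.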

[5] = read-out: Collagen III, COL3A1 (gene 1281); test: BSK_MyoF_CollagenIII: BioMAP Diversity Plus: MyoF Assay for Collagen III Biomarker Activity (AID 2284239); conditions: primary human lung fibroblasts
Procedure, shortened: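 Compounds are added to primary human lung fibroblasts and left for 24 hours. Collagen III is then quantified by ELISA. Analysis takes DMSO as baseline and fits increases in signal.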

[6] = read-out: Interleukin 17F (IL17F), IL17F (gene 112744); test: BSK_BT_xIL17F: BioMAP Diversity Plus: BT Assay for Interleukin 17F (IL17F) Biomarker Activity (AID 2284243); conditions: primary human B cells with PBMC
Procedure, shortened: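 Measures secreted IL-17F from a human B cell plus PBMC co-culture at 24 h post-dose by Luminex xMAP, with DMSO defining baseline activity.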

[7] = read-out: Actin alpha 1 (ACTA1), ACTA1 (gene 58); test: BSK_MyoF_ACTA1: BioMAP Diversity Plus: MyoF Assay for Actin alpha 1 (ACTA1) Biomarker Activity (AID 2284244); conditions: primary human lung fibroblasts
Procedure, shortened: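 Cells were exposed to chemical for 24 h before a-SMA levels were quantified by ELISA in human lung fibroblasts. Increases were fitted against DMSO as negative control; parallel SRB staining (0.1% after 10% TCA fixation, 560 nm) assessed cytotoxicity.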

[8] = read-out: Interleukin 2 (IL2), IL2 (gene 3558); test: BSK_BT_xIL2: BioMAP Diversity Plus: BT Assay for Interleukin 2 (IL2) Biomarker Activity (AID 2284245); conditions: primary human B cells with PBMC
Procedure, shortened: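 The BT system combines human B cells with peripheral blood mononuclear cells. Twenty-four hours after chemical dosing, secreted IL-2 was measured with xMAP bead technology, and responses were analyzed as increases over DMSO controls.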

[9] = read-out: Basic fibroblast growth factor (bFGF), FGF2 (gene 2247); test: BSK_MyoF_bFGF: BioMAP Diversity Plus: MyoF Assay for Basic fibroblast growth factor (bFGF) Biomarker Activity (AID 2284246); conditions: primary human lung fibroblasts
Procedure, shortened: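 Chemicals are added to human lung fibroblast cultures and incubated 24 h. bFGF is then measured by ELISA, while parallel cultures receive SRB staining for total protein as a cytotoxicity check. Data are fitted upward against DMSO.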

[10] = read-out: Collagen IV, COL4A1 (gene 1282); test: BSK_MyoF_CollagenIV: BioMAP Diversity Plus: MyoF Assay for Collagen IV Biomarker Activity (AID 2284247); conditions: primary human lung fibroblasts
Procedure, shortened: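 Human lung fibroblast system, 24 h chemical exposure. Endpoint: Collagen IV by ELISA, upward fit vs DMSO.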

[11] = read-out: Monokine induced gamma interferon (MIG), CXCL9 (gene 4283); test: BSK_KF3CT_MIG: BioMAP Diversity Plus: KF3CT Assay for Monokine induced gamma interferon (MIG) Biomarker Activity (AID 2284248); conditions: primary human keratinocytes with fibroblasts
Procedure, shortened: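 The assay uses a co-culture of human keratinocytes and foreskin fibroblasts. Measurement occurs 24 hours after dosing, with MIG detected by ELISA and the DMSO control as baseline.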

[12] = read-out: Vascular cell adhesion molecule 1 (VCAM1), VCAM1 (gene 7412); test: BSK_BF4T_VCAM1: BioMAP Diversity Plus: BF4T Assay for Vascular cell adhesion molecule 1 (VCAM1) Biomarker Activity (AID 2284249); conditions: primary human bronchial epithelial cells with fibroblasts
Procedure, shortened: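 Cell-surface VCAM-1 quantified by ELISA after 24 h chemical exposure of human bronchial epithelial/dermal fibroblast co-cultures, with SRB staining in parallel wells for cytotoxicity; DMSO baseline, positive-direction fitting.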

[13] = read-out: Collagen I, COL1A1 (gene 1277); test: BSK_hDFCGF_CollagenI: BioMAP Diversity Plus: hDFCGF Assay for Collagen I Biomarker Activity (AID 2284250); conditions: primary human foreskin fibroblasts
Procedure, shortened: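 Collagen I ELISA, primary human foreskin fibroblasts, 24 h chemical exposure, DMSO = negative control/baseline, positive fitting direction.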

[14] = read-out: Interferon-inducible T-cell alpha chemoattractant (ITAC), CXCL11 (gene 6373); test: BSK_hDFCGF_ITAC: BioMAP Diversity Plus: hDFCGF Assay for Interferon-inducible T-cell alpha chemoattractant (ITAC) Biomarker Activity (AID 2284251); conditions: primary human foreskin fibroblasts
Procedure, shortened: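 Chemical dosing of primary human foreskin fibroblast cultures preceded ELISA measurement of I-TAC at 24 h. Response was analysed in the positive direction using DMSO as baseline, while parallel SRB staining measured cytotoxicity.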

[15] = read-out: Plasminogen activator inhibitor-1 (PAI1), SERPINE1 (gene 5054); test: BSK_KF3CT_PAI1: BioMAP Diversity Plus: KF3CT Assay for Plasminogen activator inhibitor-1 (PAI1) Biomarker Activity (AID 2284252); conditions: primary human keratinocytes with fibroblasts
Procedure, shortened: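 Cells (human keratinocytes co-cultured with foreskin fibroblasts) are exposed to test chemical for 24 h. PAI-1 is then measured by ELISA and analysed for signal gain against DMSO.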

[16] = read-out: Monocyte Chemoattractant Protein-1 (MCP1), CCL2 (gene 6347); test: BSK_IMphg_MCP1: BioMAP Diversity Plus: IMphg Assay for Monocyte Chemoattractant Protein-1 (MCP1) Biomarker Activity (AID 2284253); conditions: primary human endothelial cells with macrophages
Procedure, shortened: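 ELISA readout of MCP-1 at 24 hours in IMphg co-cultures of venular endothelial cells and macrophages, normalised to DMSO; parallel cultures stained with sulforhodamine B for overt cytotoxicity.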

[17] = read-out: Interleukin-8 (IL8), CXCL8 (gene 3576); test: BSK_KF3CT_IL8: BioMAP Diversity Plus: KF3CT Assay for Interleukin-8 (IL8) Biomarker Activity (AID 2284254); conditions: primary human keratinocytes with fibroblasts
Procedure, shortened: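 ELISA detection of IL-8 from a human skin co-culture, keratinocytes with foreskin fibroblasts, at 24 h following chemical exposure, with gain of signal scored against DMSO controls.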

[18] = read-out: Macrophage Inflammatory Protein-1 Alpha (MIP1a), CCL3 (gene 6348); test: BSK_IMphg_MIP1a: BioMAP Diversity Plus: IMphg Assay for Macrophage Inflammatory Protein-1 Alpha (MIP1a) Biomarker Activity (AID 2284255); conditions: primary human endothelial cells with macrophages
Procedure, shortened: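 MIP-1a protein levels were quantified by ELISA after 24 h treatment of human endothelial cell–macrophage co-cultures, compared with DMSO. Parallel cultures were fixed with TCA and stained with 0.1% SRB to gauge overt cytotoxicity.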

[19] = read-out: Plasminogen activator inhibitor-1 (PAI1), SERPINE1 (gene 5054); test: BSK_MyoF_PAI1: BioMAP Diversity Plus: MyoF Assay for Plasminogen activator inhibitor-1 (PAI1) Biomarker Activity (AID 2284256); conditions: primary human lung fibroblasts;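 further: PAI-1 protein level measured by ELISA in fibroblast cultures; PAI-1 read 24 h after compound addition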
Procedure, shortened: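 Activity reflects increased PAI-1, determined by ELISA and compared with DMSO, in human lung fibroblasts treated for 24 h.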

CD69, CD69 (gene 969) = test: BSK_IMphg_CD69: BioMAP Diversity Plus: IMphg Assay for CD69 Biomarker Activity (AID 2284257); conditions: primary human endothelial cells with macrophages
Procedure, shortened: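 Readout is ELISA for CD69 in primary human venular endothelial cell/macrophage co-culture, taken at 24 h post-dosing. SRB staining of parallel cultures gauged overt cytotoxicity; signal increase versus DMSO defined activity.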

Measured: AC50

CC[C@H]1OC(=O)[C@H](C)[C@@H](O[C@H]2C[C@@](C)(OC)[C@@H](O)[C@H](C)O2)[C@H](C)[C@@H](O[C@@H]2O[C@H](C)C[C@H](N(C)C)[C@H]2O)[C@](C)(O)C[C@@H](C)C(=O)[C@H](C)[C@@H](O)[C@]1(C)O
inactive: [1] | [2] | [3]

NC(=O)NO
inactive: [1] | [2] | [3]

Cn1cnc([N+](=O)[O-])c1Sc1ncnc2nc[nH]c12
active: [7] 0.254 µM | [8] 9.43 µM and 12.6 µM | [12] 12.6 µM | [14] 3.66 µM and 12.6 µM | [18] 12.2 µM
inactive: [4] | [5] | [6] | [7] | [9] | [10] | [11] | [12] | [13] | [15] | [16] | [17] | [18] | [19] | CD69, CD69 (gene 969)

Cn1c(=O)c2c(ncn2C)n(C)c1=O
inactive: [1] | [2] | [3]

O=C1CCC(N2C(=O)c3ccccc3C2=O)C(=O)N1 (centres undefined)
inactive: [1] | [2] | [3]

O=P(OC(CCl)CCl)(OC(CCl)CCl)OC(CCl)CCl
inactive: [1] | [3]
